The nature of experiment [1]: NCI Yeast Anticancer Drug Screen. Data for the rad50 strain (AID 155).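 Note: 0% = growth of vehicle-only cultures of the same strain.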 As to conditions: S. cerevisiae rad50 strain growth inhibition, stronger effect = higher value. A digest of the protocol: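 Compounds were tested on a yeast strain with an engineered DNA damage repair alteration; the reported value is growth inhibition normalised to vehicle treatment.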
Experiment [2] in a line: NCI Yeast Anticancer Drug Screen. Data for the mec2-1 strain (AID 157). As to conditions: S. cerevisiae mec2-1 strain, stronger effect = higher value. The gist of the method: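 Growth inhibition is read against vehicle-treated controls after compound exposure of the mec2-1 yeast strain, which is defective in DNA damage repair or cell cycle control.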
Experiment [3] in a line: NCI Yeast Anticancer Drug Screen. Data for the sgs1 mgt1 strain (AID 161).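 Note: 0% = growth of cultures given vehicle only.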 As to conditions: S. cerevisiae sgs1 mgt1 strain, stronger effect = higher value. A digest of the protocol:
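Percent growth inhibition was derived by comparing compound-exposed mutant yeast with vehicle-exposed cultures. The strain carries alterations in DNA damage repair.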

Experiment [4] is described as follows: NCI Yeast Anticancer Drug Screen. Data for the cln2 rad14 strain (AID 165).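 Note: 0% = growth equal to vehicle treated cultures.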 To be noted: S. cerevisiae cln2 rad14 strain, stronger effect = higher value. The gist of the method: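 Growth inhibition, relative to vehicle-treated controls, is the read-out. The test organism is a yeast strain with defined genetic alterations, cln2 rad14.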
Experiment [5] in a line: NCI Yeast Anticancer Drug Screen. Data for the bub3 strain (AID 167). To be noted: S. cerevisiae bub3 mutant strain, stronger effect = higher value. A digest of the protocol:
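Growth of a checkpoint-deficient yeast mutant is measured after compound exposure. Values represent inhibition relative to vehicle.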

Experiment [6] is described as follows: NCI Yeast Anticancer Drug Screen. Data for the mlh1 rad18 strain (AID 175). As to conditions: S. cerevisiae mlh1 rad18 strain growth inhibition, stronger effect = higher value. A digest of the protocol:
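Cells of a genetically altered yeast strain, deficient in DNA damage repair, were treated with compound. Their growth was then compared with that of vehicle-treated cultures to give inhibition.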

The mark [7] stands for this setting: at 5.0 µM (retest, dose inferred, filed as 0.5).
The mark [8] stands for this setting: at 50.0 µM (retest, dose inferred, filed as 5.0).

This is part of a sample that, as a whole, favours compounds with a hit. Of some 79,000 tested, about 15% had one in any assay. Unmarked numbers belong to inactive results. Active and inactive are the calls of the source. Cut-off read from the data, not from the text of the source: active = growth inhibition above about 70%; inactive = the rest.

For `OC(CCN1CCCCC1)(Cc1ccccc1)c1cccc(Cl)c1` (stereo not given), the growth inhibition in experiment [1] (setting [7]) is 8%; in experiment [1] (setting [8]) it was 46%; in experiment [1] (at 50.0 µM), 58.1%; in experiment [2] (setting [7]), 4%; in experiment [2] (setting [8]), 40%; in experiment [2] (at 50.0 µM), 26.6%. Besides, the growth inhibition in experiment [3] (setting [7]) was 28%; in experiment [3] (setting [8]) it was 78% (active); in experiment [3] (at 50.0 µM), 73.1% (active); in experiment [4] (setting [7]) it was 17%; in experiment [4] (setting [8]), 52%; in experiment [4] (at 50.0 µM), 77.8% (active). Further, the growth inhibition in experiment [5] (setting [7]) was 15%; in experiment [5] (setting [8]) it was 62%; in experiment [5] (at 50.0 µM) it was 50.9%; in experiment [6] (setting [7]), 17%; in experiment [6] (setting [8]), 64%; in experiment [6] (at 50.0 µM), 60.3%.

With `OC1C2CCC1C1C3C=CC(C3)C21` (stereo not given), the growth inhibition in experiment [1] (setting [7]) was 1%; in experiment [1] (setting [8]), 91% (active); in experiment [1] (at 50.0 µM), 84.8% (active); in experiment [2] (setting [7]), 5%; in experiment [2] (setting [8]), 93% (active); in experiment [2] (at 50.0 µM), 62.2%. The growth inhibition is 11% in experiment [3] (setting [7]); 88% (active) in experiment [3] (setting [8]); 42.4% in experiment [3] (at 50.0 µM); -3% in experiment [4] (setting [7]); 38% in experiment [4] (setting [8]); 70.2% (active) in experiment [4] (at 50.0 µM). The growth inhibition in experiment [5] (setting [7]) was 11%; in experiment [5] (setting [8]), 85% (active); in experiment [5] (at 50.0 µM), 52.1%; in experiment [6] (setting [7]), -1%; in experiment [6] (setting [8]), 94% (active); in experiment [6] (at 50.0 µM) it was 83% (active).

In the case of `COc1ccc(CSC(=S)Nc2ccc(Cl)c(C(F)(F)F)c2)cc1`, the growth inhibition in experiment [1] (setting [7]) is 27%; in experiment [1] (setting [8]), 30%; in experiment [1] (at 50.0 µM), 89.7% (active); in experiment [2] (setting [7]), 15%; in experiment [2] (setting [8]), 16%; in experiment [2] (at 50.0 µM), 90.2% (active). The growth inhibition in experiment [3] (setting [7]) was 43%; in experiment [3] (setting [8]) it was 49%; in experiment [3] (at 50.0 µM) it was 89% (active); in experiment [4] (setting [7]), 44%; in experiment [4] (setting [8]), 38%; in experiment [4] (at 50.0 µM) it was 88.7% (active). The growth inhibition in experiment [5] (setting [7]) is 47%; in experiment [5] (setting [8]) it was 63%; in experiment [5] (at 50.0 µM), 88.3% (active); in experiment [6] (setting [7]), 17%; in experiment [6] (setting [8]), 21%; in experiment [6] (at 50.0 µM), 87.2% (active).

In the case of `O=C(CNc1cccc(Cl)c1)Nn1c(-c2ccccc2)nc2ccccc2c1=O`, the growth inhibition is 7% in experiment [1] (setting [7]); 88% (active) in experiment [1] (setting [8]); 92% (active) in experiment [1] (at 50.0 µM); -1% in experiment [2] (setting [7]); 69% in experiment [2] (setting [8]); 87.7% (active) in experiment [2] (at 50.0 µM). The growth inhibition is 4% in experiment [3] (setting [7]); 59% in experiment [3] (setting [8]); 95.2% (active) in experiment [3] (at 50.0 µM); 16% in experiment [4] (setting [7]); 74% (active) in experiment [4] (setting [8]); 90.6% (active) in experiment [4] (at 50.0 µM). For the same compound, the growth inhibition in experiment [5] (setting [7]) is 22%; in experiment [5] (setting [8]) it was 87% (active); in experiment [5] (at 50.0 µM), 96% (active); in experiment [6] (setting [7]) it was 4%; in experiment [6] (setting [8]), 86% (active); in experiment [6] (at 50.0 µM) it was 96.7% (active).

Take `CCCCCN=C(C)C(C)=NCCCCC`: the growth inhibition in experiment [1] (setting [7]) is -15%; in experiment [1] (setting [8]), 70% (active); in experiment [1] (at 50.0 µM), 93.3% (active); in experiment [2] (setting [7]), 3%; in experiment [2] (setting [8]), 92% (active); in experiment [2] (at 50.0 µM), 74.3% (active). In addition, the growth inhibition in experiment [3] (setting [7]) was 9%; in experiment [3] (setting [8]), 50%; in experiment [3] (at 50.0 µM), 31.4%; in experiment [4] (setting [7]), -50%; in experiment [4] (setting [8]), 63%; in experiment [4] (at 50.0 µM), 83.7% (active). The growth inhibition in experiment [5] (setting [7]) is -12%; in experiment [5] (setting [8]), 86% (active); in experiment [5] (at 50.0 µM) it was 96.8% (active); in experiment [6] (setting [7]) it was -9%; in experiment [6] (setting [8]), 94% (active); in experiment [6] (at 50.0 µM) it was 95% (active).

Turning to `S=C(Nc1ccc(Br)c(Cl)c1)SCc1ccc2c(c1)OCO2`, the growth inhibition in experiment [1] (setting [7]) was 49%; in experiment [1] (setting [8]), 97% (active); in experiment [1] (at 50.0 µM), 88% (active); in experiment [2] (setting [7]), 49%; in experiment [2] (setting [8]), 98% (active); in experiment [2] (at 50.0 µM), 88.9% (active). Further, the growth inhibition in experiment [3] (setting [7]) was 77% (active); in experiment [3] (setting [8]) it was 98% (active); in experiment [3] (at 50.0 µM) it was 88.7% (active); in experiment [4] (setting [7]) it was 50%; in experiment [4] (setting [8]) it was 98% (active); in experiment [4] (at 50.0 µM), 86.1% (active). Also, the growth inhibition in experiment [5] (setting [7]) is 76% (active); in experiment [5] (setting [8]) it was 98% (active); in experiment [5] (at 50.0 µM), 88.2% (active); in experiment [6] (setting [7]), 44%; in experiment [6] (setting [8]), 97% (active); in experiment [6] (at 50.0 µM), 87.4% (active).

As to `O=[N+]([O-])c1cccc2c[n+](Cc3ccccc3)ccc12`, the growth inhibition in experiment [1] (setting [7]) was -1%; in experiment [1] (setting [8]), 24%; in experiment [1] (at 50.0 µM), 41.7%; in experiment [2] (setting [7]), -1%; in experiment [2] (setting [8]), 19%; in experiment [2] (at 50.0 µM), 1.65%. Also, the growth inhibition in experiment [3] (setting [7]) is -4%; in experiment [3] (setting [8]), 18%; in experiment [3] (at 50.0 µM) it was 10.1%; in experiment [4] (setting [7]), -13%; in experiment [4] (setting [8]), 15%; in experiment [4] (at 50.0 µM), 38.4%. For the same compound, the growth inhibition in experiment [5] (setting [7]) is -7%; in experiment [5] (setting [8]) it was -5%; in experiment [5] (at 50.0 µM), -1.05%; in experiment [6] (setting [7]) it was -7%; in experiment [6] (setting [8]), 12%; in experiment [6] (at 50.0 µM), 12.3%.

As for `CCC(=O)N(CCC(C)C)c1ccccc1`, the growth inhibition in experiment [1] (setting [7]) is 3%; in experiment [1] (setting [8]), 7%; in experiment [1] (at 50.0 µM), 11.8%; in experiment [2] (setting [7]), -2%; in experiment [2] (setting [8]), 2%; in experiment [2] (at 50.0 µM) it was -2.15%. Further, the growth inhibition in experiment [3] (setting [7]) was 0%; in experiment [3] (setting [8]), 1%; in experiment [3] (at 50.0 µM) it was -8.65%; in experiment [4] (setting [7]) it was 3%; in experiment [4] (setting [8]) it was 4%; in experiment [4] (at 50.0 µM), 41.1%. For the same compound, the growth inhibition was 3% in experiment [5] (setting [7]); -11% in experiment [5] (setting [8]); -18.6% in experiment [5] (at 50.0 µM); 3% in experiment [6] (setting [7]); 2% in experiment [6] (setting [8]); -11.9% in experiment [6] (at 50.0 µM).

Regarding `CCOC(=O)/C(=C/O)c1c[nH]c2ccccc12`, the growth inhibition in experiment [1] (setting [7]) was 0%; in experiment [1] (setting [8]), 94% (active); in experiment [1] (at 50.0 µM) it was 97.8% (active); in experiment [2] (setting [7]), -4%; in experiment [2] (setting [8]) it was 95% (active); in experiment [2] (at 50.0 µM) it was 98.3% (active). The growth inhibition in experiment [3] (setting [7]) is -4%; in experiment [3] (setting [8]), 95% (active); in experiment [3] (at 50.0 µM), 96.8% (active); in experiment [4] (setting [7]), 1%; in experiment [4] (setting [8]), 96% (active); in experiment [4] (at 50.0 µM), 96% (active). In addition, the growth inhibition in experiment [5] (setting [7]) is 0%; in experiment [5] (setting [8]), 96% (active); in experiment [5] (at 50.0 µM) it was 97.3% (active); in experiment [6] (setting [7]) it was 3%; in experiment [6] (setting [8]), 96% (active); in experiment [6] (at 50.0 µM), 97.7% (active).

Turning to `O=C(Nc1ccc(Cl)cc1)NS(=O)(=O)c1ccc2c(c1)CCC2`, the growth inhibition in experiment [1] (setting [7]) was -18%; in experiment [1] (setting [8]), 35%; in experiment [1] (at 50.0 µM), 59.2%; in experiment [2] (setting [7]), -40%; in experiment [2] (setting [8]), 16%; in experiment [2] (at 50.0 µM), 39.4%. The growth inhibition in experiment [3] (setting [7]) is -30%; in experiment [3] (setting [8]), 57%; in experiment [3] (at 50.0 µM), 69.8%; in experiment [4] (setting [7]), -23%; in experiment [4] (setting [8]), 38%; in experiment [4] (at 50.0 µM), 59%. In addition, the growth inhibition in experiment [5] (setting [7]) is -14%; in experiment [5] (setting [8]), 62%; in experiment [5] (at 50.0 µM), 30.4%; in experiment [6] (setting [7]) it was -47%; in experiment [6] (setting [8]), 27%; in experiment [6] (at 50.0 µM), 45.6%.

The record behind these values is PubChem BioAssay (NCI).
